Measured values published in PubChem BioAssay AID1159580 (chemical genetic matrix, 2015).
Several values for one entry are separate records, joined by “and”; a condition that tells them apart may be missing. Equal entries are not always repeated. Out of some 5,500 compounds screened, about 2,000 (36%) were called active. About 18% were inconclusive and are not listed. No stated cut-off is given here; in the data, active means normalized growth mostly below about 0.91 (no sharp cut-off); inconclusive means no clear call, values can overlap the other calls; inactive means mostly above about 0.92. The list shows a part of the results.

Assay: chemical genetic growth profiling, strain panel (AID 1159580);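 further: tested at 20 µM; growth read once vehicle control cultures reached saturation at 30 °C; 1 = growth at the plate median or of vehicle wells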
Conditions: S. cerevisiae deletion strains, growth OD

Measured: normalized growth

CC[C@@]1(C2O[C@@H](C3O[C@@](O)(CC)[C@H](C)C[C@@H]3C)C[C@@H]2C)CC[C@H]([C@]2(C)CCC3(C[C@H](O)[C@@H](C)[C@@H]([C@H](C)[C@@H](OC)[C@H](C)C(=O)O)O3)O2)O1 (stereo not given in full)
inactive: locus YAL013W, strain DEP1, stronger effect = lower value 0.998 | locus YAL021C, strain ccr4, stronger effect = lower value 0.924 | locus YAL030W, strain snc1, stronger effect = lower value 1.03 | locus YBL061C, strain skt5, stronger effect = lower value 1.04 | locus YBR009C, strain hhf1, stronger effect = lower value 1.02 | locus YBR021W, strain FUR4, stronger effect = lower value 1.05 | locus YBR023C, strain chs3, stronger effect = lower value 1.03 | locus YBR171W, strain sec66, stronger effect = lower value 0.974 | locus YBR229C, strain ROT2, stronger effect = lower value 1.03 | locus YBR231C, strain swc5, stronger effect = lower value 1.06 | locus YBR279W, strain paf1, stronger effect = lower value 1.03 | locus YCL011C, strain gbp2, stronger effect = lower value 0.991 | locus YCL016C, strain dcc1, stronger effect = lower value 1.02 | locus YCL029C, strain bik1, stronger effect = lower value 0.982 | locus YCL069W, strain vba3, stronger effect = lower value 0.998 | locus YCR088W, strain abp1, stronger effect = lower value 0.966 | locus YDL005C, strain med2, stronger effect = lower value 1.06 | locus YDL035C, strain GPR1, stronger effect = lower value 1.04 | locus YDL040C, strain nat1, stronger effect = lower value 1.03 | locus YDL074C, strain BRE1, stronger effect = lower value 0.994 | locus YDL101C, strain DUN1, stronger effect = lower value 0.99 | locus YDL134C, strain PPH21, stronger effect = lower value 1.05 | locus YDL185W, strain tfp1, stronger effect = lower value 0.96 | locus YDL192W, strain arf1, stronger effect = lower value 0.999 | locus YDR001C, strain nth1, stronger effect = lower value 0.972 | locus YDR069C, strain doa4, stronger effect = lower value 1.03 | locus YDR101C, strain arx1, stronger effect = lower value 1.01 | locus YDR159W, strain sac3, stronger effect = lower value 1.02 | locus YDR162C, strain NBP2, stronger effect = lower value 1.01 | locus YDR195W, strain ref2 1.04 | locus YDR297W, strain sur2, stronger effect = lower value 1.04 | locus YDR318W, strain mcm21, stronger effect = lower value 0.98 | locus YDR334W, strain swr1, stronger effect = lower value 0.987 | locus YDR335W, strain msn5, stronger effect = lower value 1.02 | locus YDR388W, stronger effect = lower value 1.01 | locus YDR392W, strain spt3, stronger effect = lower value 1.08 | locus YDR502C, strain sam2, stronger effect = lower value 0.983 | locus YEL003W, strain gim4, stronger effect = lower value 1 | locus YEL037C, strain rad23, stronger effect = lower value 1.01 | locus YEL061C, strain CIN8 (second series), stronger effect = lower value 1.01 | locus YEL061C, strain CIN8, stronger effect = lower value 0.99 | locus YER015W, strain faa2, stronger effect = lower value 1.01 | locus YER016W, strain bim1, stronger effect = lower value 1.01 | locus YER110C, stronger effect = lower value 1.01 | locus YER111C, strain swi4, stronger effect = lower value 1.04 | locus YER155C, strain BEM2 (second series), stronger effect = lower value 1.08 | locus YER155C, strain BEM2, stronger effect = lower value 0.999 | locus YER167W, strain BCK2, stronger effect = lower value 0.992 | locus YFR010W, strain ubp6, stronger effect = lower value 1.02 | locus YGL078C, strain dbp3, stronger effect = lower value 0.994 | locus YGL086W, strain mad1, stronger effect = lower value 1 | locus YGL167C, strain pmr1, stronger effect = lower value 1.05 | locus YGL173C, strain kem1, stronger effect = lower value 1.04 | locus YGL227W, strain vid30, stronger effect = lower value 1 | locus YGL240W, strain doc1, stronger effect = lower value 1.04 | locus YGL248W, strain PDE1, stronger effect = lower value 0.991 | locus YGL253W, strain hxk2, stronger effect = lower value 0.983 | locus YGR078C, strain PAC10, stronger effect = lower value 0.994 | locus YGR135W, strain pre9, stronger effect = lower value 0.971 | locus YGR252W, strain gcn5, stronger effect = lower value 0.976 | locus YHR013C, strain ard1, stronger effect = lower value 1.03 | locus YHR027C, strain rpn1, stronger effect = lower value 1.05 | locus YHR030C, strain SLT2, stronger effect = lower value 1.01 and 0.966 | locus YHR079C, strain IRE1 (second series), stronger effect = lower value 0.991 | locus YHR079C, strain IRE1, stronger effect = lower value 0.956 | locus YHR094C, strain hxt1, stronger effect = lower value 1.02 | locus YHR129C, strain ARP1, stronger effect = lower value 1 | locus YHR142W, strain chs7, stronger effect = lower value 0.966 | locus YHR200W, strain rpn10, stronger effect = lower value 0.986 | locus YIL066C, strain RNR3, stronger effect = lower value 1 | locus YIL073C, strain SPO22, stronger effect = lower value 0.915 | locus YIL125W, strain kgd1, stronger effect = lower value 0.993 | locus YIR030C, strain dcg1, stronger effect = lower value 1 | locus YJL092W, strain hpr5, stronger effect = lower value 0.973 | locus YJL095W, strain BCK1 (second series), stronger effect = lower value 1.04 | locus YJL095W, strain BCK1, stronger effect = lower value 0.972 and 0.975 | locus YJL115W, strain asf1, stronger effect = lower value 1.02 | locus YJL134W, strain LCB3, stronger effect = lower value 1.01 | locus YJL154C, strain vps35, stronger effect = lower value 0.963 | locus YJL164C, strain tpk1, stronger effect = lower value 0.993 | locus YJL166W, strain qcr8, stronger effect = lower value 1.04 | locus YJL168C, strain set2, stronger effect = lower value 1.03 | locus YJL187C, strain SWE1 (second series), stronger effect = lower value 0.98 | locus YJR043C, strain POL32, stronger effect = lower value 1.05 | locus YJR066W, strain TOR1, stronger effect = lower value 0.941 | locus YKL009W, strain mrt4, stronger effect = lower value 1 | locus YKL068W, stronger effect = lower value 0.998 | locus YKL085W, strain MDH1 (second series), stronger effect = lower value 0.942 | locus YKL085W, strain MDH1, stronger effect = lower value 0.942 | locus YKL160W, strain elf1, stronger effect = lower value 1.01 | locus YKL190W, strain CNB1, stronger effect = lower value 0.981 | locus YKR001C, strain vps1, stronger effect = lower value 1.03 | locus YKR026C, strain gcn3, stronger effect = lower value 0.979 | locus YKR091W, strain srl3, stronger effect = lower value 0.999 | locus YLL001W, strain dnm1, stronger effect = lower value 1.02 | locus YLL026W, stronger effect = lower value 1 | locus YLL041C, strain sdh2, stronger effect = lower value 1.01 | locus YLR027C, strain aat2, stronger effect = lower value 0.995 | locus YLR039C, strain RIC1, stronger effect = lower value 1.32 | locus YLR058C, strain SHM2, stronger effect = lower value 0.989 | locus YLR102C, strain apc9, stronger effect = lower value 1.02 | locus YLR113W, strain HOG1, stronger effect = lower value 0.947 | locus YLR221C, strain rsa3, stronger effect = lower value 0.988 | locus YLR258W, strain gsy2, stronger effect = lower value 1.03 | locus YLR262C, strain YPT6, stronger effect = lower value 1.07 | locus YLR268W, strain sec22, stronger effect = lower value 0.987 | locus YLR320W, strain mms22, stronger effect = lower value 1.02 | locus YLR330W, strain CHS5, stronger effect = lower value 0.994 | locus YLR342W, strain FKS1 (second series), stronger effect = lower value 1.05 | locus YLR342W, strain FKS1, stronger effect = lower value 1.01 | locus YLR357W, strain rsc2, stronger effect = lower value 1.01 | locus YLR370C, strain arc18, stronger effect = lower value 0.979 | locus YLR371W, strain rom2, stronger effect = lower value 1.01 | locus YLR384C, strain iki3, stronger effect = lower value 1.05 | locus YLR418C, strain cdc73, stronger effect = lower value 0.993 | locus YML016C, strain PPZ1, stronger effect = lower value 0.996 | locus YML032C, strain rad52, stronger effect = lower value 1.01 | locus YML120C, strain ndi1, stronger effect = lower value 1.01 | locus YML124C, strain tub3, stronger effect = lower value 1.01 | locus YMR058W, strain fet3, stronger effect = lower value 1.01 | locus YMR078C, strain ctf18, stronger effect = lower value 1.02 | locus YMR125W, strain sto1, stronger effect = lower value 0.982 | locus YMR129W, stronger effect = lower value 0.999 | locus YMR205C, strain PFK2, stronger effect = lower value 1.01 | locus YMR223W, strain ubp8, stronger effect = lower value 0.983 | locus YMR263W, strain SAP30, stronger effect = lower value 0.967 | locus YMR307W, strain GAS1, stronger effect = lower value 1.23 | locus YNL067W, strain RPL9B, stronger effect = lower value 0.959 | locus YNL071W, strain lat1, stronger effect = lower value 1.01 | locus YNL128W, strain TEP1, stronger effect = lower value 0.956 | locus YNL153C, strain GIM3, stronger effect = lower value 0.997 | locus YNL183C, strain NPR1, stronger effect = lower value 0.941 | locus YNL209W, strain ssb2, stronger effect = lower value 1.05 | locus YNL233W, strain BNI4, stronger effect = lower value 1 | locus YNL248C, strain rpa49, stronger effect = lower value 1.03 | locus YNL250W, strain rad50, stronger effect = lower value 0.998 | locus YNL271C, strain bni1, stronger effect = lower value 1.01 | locus YNL298W, strain CLA4, stronger effect = lower value 0.993 | locus YNL307C, strain MCK1, stronger effect = lower value 1.05 | locus YNL322C, strain KRE1 (second series), stronger effect = lower value 0.962 | locus YNL322C, strain KRE1, stronger effect = lower value 0.99 | locus YNR049C, strain mso1, stronger effect = lower value 0.985 | locus YNR052C, strain pop2, stronger effect = lower value 0.988 | locus YOL012C, strain htz1 1.01 | locus YOL147C, strain pex11, stronger effect = lower value 1.01 | locus YOR001W, strain rrp6, stronger effect = lower value 1.02 | locus YOR061W, strain CKA2, stronger effect = lower value 1 | locus YOR069W, strain VPS5, stronger effect = lower value 1 | locus YOR070C, strain gyp1, stronger effect = lower value 1.03 | locus YOR080W, strain dia2, stronger effect = lower value 1.03 | locus YOR083W, strain WHI5, stronger effect = lower value 1.01 | locus YOR136W, strain idh2, stronger effect = lower value 0.99 | locus YOR144C, strain elg1, stronger effect = lower value 1.01 | locus YOR184W, strain ser1, stronger effect = lower value 0.977 | locus YOR231W, strain MKK1, stronger effect = lower value 0.974 | locus YOR265W, strain rbl2, stronger effect = lower value 1.04 | locus YOR290C, strain snf2, stronger effect = lower value 0.978 | locus YOR316C, strain cot1, stronger effect = lower value 1.01 | locus YPL051W, strain arl3, stronger effect = lower value 1.01 | locus YPL055C, strain LGE1, stronger effect = lower value 1.01 | locus YPL078C, strain atp4, stronger effect = lower value 1.05 | locus YPL106C, strain sse1, stronger effect = lower value 1.08 | locus YPL240C, strain hsp82, stronger effect = lower value 1.04 | locus YPL241C, strain CIN2, stronger effect = lower value 1.01 | locus YPL256C, strain CLN2, stronger effect = lower value 0.993 | locus YPR119W, strain clb2, stronger effect = lower value 1.02 | locus YPR141C, strain kar3, stronger effect = lower value 0.993 | locus YPR163C, strain tif3, stronger effect = lower value 1.05 | locus YPR167C, strain met16, stronger effect = lower value 0.991 | strain wtn01, stronger effect = lower value 0.99
